This note sets out measurements from publication PMC7826789 (International Journal of Molecular Sciences, 2021).

SMILES strings stand for the structures.

The test system of this experiment is YSK4.
As to `CCCc1cc(N2CCCN(C)CC2)nc2sc3c(N)ncnc3c12` [BI00604564], the Kinases covered entry was “YSK4”.
Take `COc1cc2c(cc1OC)C(=C(Nc1ccccc1)c1cccc(CN)c1)C(=O)N2` [BIBF0846CL]: the Kinases covered result is given as “YSK4”.
The same measure for `Cc1cc(NC(=O)c2cccc(NC(=O)/C=C/CN(C)C)c2)ccc1Nc1nccc(-c2cccnc2)n1` [JNK-IN-7]: “YSK4”.
As for `NC(=O)c1cccnc1COc1cc(-c2ccc(N3CCOCC3)nc2)cc2ncccc12` [BI01125081], the Kinases covered entry is listed as “YSK4”.
With `CC(C)N1CC(=O)N(C)c2cnc(Nc3cccc(S(=O)(=O)CCN4CCOCC4)c3)nc21` [BI00009348], the Kinases covered entry is recorded as “YSK4”.
